Screens deposited in PubChem BioAssay by SRMLSC.
HUVEC prolif 384: human endothelial cell proliferation inhibition. HUVEC proliferation, CellTiter-Glo luminescence, 72 h; hits give low values. viability, % at 10 µM (by protocol). 86,000 tested, 1.1% active;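 active means viability at or below 30%; inactive means viability above 30%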;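 further: 100% = median luminescence of DMSO-only cell control wells on each plate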
bCat KO growth: beta-catenin-lacking colon tumor cell growth suppression. AID 818. 140,000 tested, 1.5% active. viability, % at 10 µM. HCT116 beta-catenin knockout viability, CellTiter-Glo, 60 h; hits give low values;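 active means viability at or under a set limit, the compound median less 4 SD, cut at about 6% in these data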;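 further: 0% = Hyamine 1622 control at 20 µM and 100% = untreated cell control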
H69AR inhibit: blocks growth of human H69AR lung tumor cells; H69AR lung tumor viability, ATP luminescence, 72 h; hits give low values; viability, % at 10 µM; 85,000 tested, 6% active;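 active means viability at or below 40%; inactive means viability above 40%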;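 further: multidrug resistant small cell line overexpressing MRP-1 efflux transporter; 100% = mean luminescence of untreated control wells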
PTEN del growth: growth suppressors of cells with PTEN tumor suppressor deletion | 140,000 tested, 1.2% active | viability, % at 10 µM | HCT116 PTEN-null viability, CellTiter-Glo, 60 h; hits give low values;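 active means viability at or below a set limit, 4 SD under the median of all tested compounds, cut at about 3.7% in these data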;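 further: PTEN knockout HCT116 line with beta catenin targeted HCT116 as companion control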
Starred values were filed as active, the others as inactive; nt = not tested or not shown. The list is a sample of the results.

SMILES | HUVEC prolif 384 | bCat KO growth | H69AR inhibit | PTEN del growth
Cn1cnnc1Sc1ccc(C(=O)NCCC(c2ccccc2)c2ccccc2)cc1[N+](=O)[O-] | nt | 56.2 | nt | 61.0
COc1cccc2c(C)nc(Nc3nc(CSc4nnc(C)s4)cc(=O)[nH]3)nc12 | 45.8 | 69.2 | 59.7 | 71.2
c1ccc(CSc2nnc(-c3sccc3-n3cccc3)o2)cc1 | nt | 88.8 | nt | 92.8
Cc1cccc(OCC(=O)NC(=S)Nc2ccc(S(=O)(=O)NC3CCCCC3)cc2)c1 | nt | 91.8 | nt | 87.9
Cc1nc(Nc2nc(CSc3ccc(Cl)cc3)cc(=O)[nH]2)nc2ccccc12 | nt | 72.2 | nt | 58.9
